Screening results from PubChem.
TDP1 cell noCPT = qHTS for Inhibitors of human tyrosyl-DNA phosphodiesterase 1 (TDP1): qHTS in cells in absence of CPT; DT40 Tdp1-/- hTDP1 cells, no CPT, ATP luminescence, 48 h; Potency, µM (titrated, usually from 46.2 µM), actives largely listed as inhibitors; hit rate 15% among 420,000; AID 686978, 2013; further: nearly all actives have a fitted effect of over 55% in size
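Seeded 400 DT40-hTDP1 cells/well (vehicle DMSO, no 20 nM CPT); pinned compounds; ≥48 hr at 37 °C; CellTiter-Glo luminescence as viability measure.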
IL-1B inflam inh = qHTS for Inhibitors of Inflammasome Signaling: IL-1-beta AlphaLISA Primary Screen | THP-1 LPS/ATP IL-1B secretion, AlphaLISA, 16 h; stronger effect = lower value | activity change, % at 57.5 µM | hit rate 4.7% among 360,000 | AID 743279, 2014; in the data active means activity change below about -50%; inconclusive means mostly about -30% to -49%
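THP-1 cells pretreated 1 hr with compounds (up to 57.5 uM final), then stimulated with LPS (250 ng/mL final) plus ATP (1.25 mM final); secreted IL-1B measured by AlphaLISA after 16 hr, decreased signal indicating inhibition.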
uPA surface inh = qHTS for Inhibitors of Cell Surface uPA Generation | hit rate 0.31% among 330,000 | Potency, µM (doses to about 38.3 µM), actives largely listed as inhibitors | cell surface uPA generation assay, qHTS; active means well fitted inhibition curve with a large enough effect; inconclusive means small, poorly fitted or top-dose-only effect; inactive means no such curve, though single readings can be large or run the other way; tested in mouse RAW 264.7 cells; further: nearly all actives have a fitted effect of over 55% in size
HT1080NT lethal = qHTS for induction of synthetic lethality in tumor cells producing 2HG: qHTS for the HT-1080-NT fibrosarcoma cell line; HT-1080-NT fibrosarcoma viability, CellTiter-Glo ATP luminescence, 48 h; Potency, µM (highest dose often 46.1 µM), usual class: cytotoxic; hit rate 1.6% among 360,000;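 further: NT is the 2HG producing partner of a matched IDH1 knockdown line; nearly all actives have a fitted effect of over 55% in size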
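A 48-hour cytotoxicity screen used HT-1080-NT cells plated 2 hours before compound delivery. ATP-based CellTiter-Glo luminescence measured viability, normalized to DMSO and no-cell controls.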
HT1080 IDH1KD tx = qHTS for induction of synthetic lethality in tumor cells producing 2HG: qHTS for the HT-1080-IDH1KD cell line; HT-1080 IDH1 knockdown viability, ATP luminescence, 48 h; AID 686971, 2013; hit rate 2% among 360,000; Potency, µM (top dose mostly 46.1 µM), usual class: cytotoxic
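Knockdown cells (IDH1KD HT-1080) received compounds 2 h after plating at 750 cells/well and were kept 48 h at 37 °C in 5% FBS RPMI. A CellTiter-Glo luminescence read gave % activity for curve fitting.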
DT40 TDP1 CPT = qHTS for Inhibitors of human tyrosyl-DNA phosphodiesterase 1 (TDP1): qHTS in cells in presence of CPT | chicken DT40 Tdp1-/-;hTDP1 cells + 20 nM CPT, ATP luminescence, 48 h | Potency, µM (top dose mostly 46.2 µM), usual class: inhibitors | hit rate 12% among 420,000; further: nearly all actives have a fitted effect of over 55% in size
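Chicken DT40 Tdp1-/- cells stably complemented with human TDP1 were seeded at 400 cells/well in medium containing 20 nM camptothecin, exposed to pin-transferred compounds, and grown at 37 °C for at least 48 hr. Viability was read as ATP luminescence.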
A number is an active result; n = inactive; u = inconclusive; x = no result shown. Shown are actives, neighbours in structure and some others; about 19% of the full set was active somewhere. Unless noted, the call rests on the fitted dose curve; in most records, active means well fitted curve in the direction sought with a large enough effect; inconclusive means small, poorly fitted or top-dose-only effect, or another doubt; inactive means no such curve, though single readings can be large; an effect the other way counts as inactive or inconclusive.

SMILES	TDP1 cell noCPT	IL-1B inflam inh	uPA surface inh	HT1080NT lethal	HT1080 IDH1KD tx	DT40 TDP1 CPT
O=C(CNC(=O)c1cccs1)Nc1ccncc1	n	n	n	n	n	n
CCOc1[nH]n(-c2ccccc2)c(=O)c1C=Nc1ccccc1	5.8µM	n	6.31µM	u	u	6.51µM
O=C1[C@H](Cc2ccccc2)NC/C=C\C[C@@H](c2ccco2)N1Cc1ccccc1	14.1µM	x	x	x	x	u
COc1ccc(N=c2oc3c(OC)cccc3cc2C(=O)NCc2ccco2)cc1OC	7.3µM	n	x	n	n	12µM
COc1cccc(C(=O)Nc2nnc(-c3ccc(Cl)cc3)o2)c1	10µM	n	u	n	n	10µM
CCOc1ccc(CCNC(=O)CSc2n[nH]c(N)n2)cc1OCC	n	n	u	n	n	n
COC(=O)c1ccc(NC(=O)C(=O)NCCc2sc(-c3cccc(F)c3)nc2C)cc1	u	x	x	x	x	12µM
CCOc1ccc(/C=N/Nc2ccc(Cl)nn2)c(O)c1	0.58µM	n	n	n	n	1.2µM
CCN1CCN(c2c(/C=C3\SC(=S)N(Cc4ccco4)C3=O)c(C)c(C#N)c(=O)n2C)CC1	14.6µM	n	n	16.4µM	u	u
Cc1ccc(NCc2cccnc2)cc1	n	n	n	n	n	n
O=C(Nc1cccc(S(=O)(=O)N2CCOCC2)c1)c1ccc2c(=O)n3c(nc2c1)CCCCC3	10µM	-86	n	u	n	13µM
COCOCCn1cc(CN2CCS(=O)(=O)N(Cc3ccc(-c4ccc(Cl)c(Cl)c4)cc3)C(C)C2=O)nn1 (configuration not stated)	4.1µM	n	x	23µM	u	4.1µM
COc1cc(-c2cc(NC(C)=O)c3ncc(-c4ccc(C(C)=O)cc4)n3c2)cc(OC)c1OC	u	-64	x	n	u	29µM
CCOC(=O)c1cccc(NC(=O)C(C)n2c(C)c3cnn(-c4ccccc4)c(=O)c3c2C)c1 (configuration not stated)	n	x	x	x	x	u
COc1ccc(S(=O)(=O)N2CCc3ccccc32)cc1C(=O)N1CCOCC1	n	n	n	n	n	n
CCN(CC)C(=O)COc1ccc2oc(-c3ccco3)cc(=O)c2c1	n	n	n	n	n	n
COC(=O)c1ccccc1NC(=O)Cn1nnc2sc(-c3ccccc3)cc2c1=O	n	x	x	x	x	n
O=C(c1ccco1)N1CCC2(CCCN(Cc3ccncc3)C2)CC1	n	x	x	x	x	n
O=C(NC1CCCCC1)c1cc(N2C(=O)CCC2=O)ccc1Cl	n	n	n	n	n	n
COc1ccccc1NNC(=O)c1cccnc1Oc1ccccc1	n	x	n	n	u	n
CCC(CC(C)(C)O)C(=O)NNC(=S)Nc1ccccc1 (configuration not stated)	n	n	n	u	n	n
Cc1ccc(/C=C/c2onc(C)c2S(=O)(=O)N2CCC(C(=O)Nc3cccc(C#N)c3)CC2)cc1	3.7µM	x	x	x	x	3.3µM
Cc1cc(C(=O)N2CCCC(C(=O)c3cccc4ccccc34)C2)nc(C)n1 (configuration not stated)	u	n	n	n	n	u
FC(F)Sc1ccc(N=C2NN=C(c3ccc4c(c3)OCCO4)CS2)cc1	21µM	n	n	u	u	18µM
C(=C/c1nccc2c1[nH]c1ccccc12)/c1ccc2c(c1)OCO2	11.2µM	n	n	u	16.4µM	5.62µM
SMILES	TDP1 cell noCPT	IL-1B inflam inh	uPA surface inh	HT1080NT lethal	HT1080 IDH1KD tx	DT40 TDP1 CPT
Cc1ccc(F)c(S(=O)(=O)NC(=O)C2(C)CCN2C(=O)Cc2ccc(-c3ccccc3)cc2)c1 (configuration not stated)	u	n	x	n	n	n
CC(C)(C)S(=O)(=O)N1Cc2cc(=O)n(Cc3ccccc3)c(CCO)c2[C@H]1CCO	n	n	n	n	n	n
CCCCc1ccc(S(=O)(=O)N2CCN(C(=O)c3ccco3)CC2)cc1	8.2µM	u	n	n	n	u
COc1ccccc1/C=N/Nc1nc(C)cc(=O)[nH]1	n	n	x	n	n	n
COc1ccc(S(=O)(=O)NCCc2sc(-c3cccc(F)c3)nc2C)cc1	21µM	x	x	x	x	16µM
CC1CC(C)CN(S(=O)(=O)c2ccc(C(=O)NCc3ccc4c(c3)OCO4)cc2)C1 (configuration not stated)	u	n	n	n	n	16µM
CCOc1ccc(NC(=O)c2nc(S(=O)(=O)Cc3ccc(F)cc3)ncc2Cl)cc1	0.4µM	x	x	x	x	0.5µM
CCOC(=O)c1ccc(N2C(=O)c3n[nH]c(-c4ccco4)c3C2c2ccc(OC)cc2OC)cc1 (configuration not stated)	18µM	x	x	x	x	23µM
CC(C)(C)C(=O)c1c(N)[nH]c(C(=O)c2ccccc2)c1-c1ccc(Cl)cc1	u	n	x	n	n	u
COc1ccc(S(=O)(=O)Nc2ccc3c(c2)C(=O)N([C@H](C)CO)C[C@H](C)[C@@H](CN(C)C(=O)Nc2ccc(C(F)(F)F)cc2)O3)cc1	n	n	n	n	n	n
CCOC(=O)c1ccc(N[C@@H]2CCN3C(=O)c4ccccc4[C@@H]3C[C@H]2O)cc1	n	n	n	n	n	n
Cc1nc2ccccc2n1Cc1ccccc1	u	n	n	n	u	16µM
CCc1c(C)nc(N2CCN(c3ccc(OC)cc3)CC2)[nH]c1=O	20.6µM	n	n	n	n	u
CNC(=S)N/N=C/c1cn(CCOc2ccccc2OC)c2ccccc12	6.51µM	n	n	n	n	3.66µM
